KCNQ2 enhance: KCNQ2 (rat) channel potentiation; O88943; CHO-K1 KCNQ2, FluxOR thallium flux fluorescence; hits give high values; B-score at 10 µM; 0.54% of 310,000 active; AID 2239;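 active = fluorescence ratio B-score at least 3 SD of library B-scores, with initial fluorescence B-score within 3 of them, cut at about 5.3 in these data; same plate scores as AID 2156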;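 also: B-score of peak minus minimum over baseline fluorescence ratio after K+ and Tl+ stimulus; positive B-score means potentiation of KCNQ2 with more thallium influx and brighter signal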
Target sequence (O88943 whole entry, looked up): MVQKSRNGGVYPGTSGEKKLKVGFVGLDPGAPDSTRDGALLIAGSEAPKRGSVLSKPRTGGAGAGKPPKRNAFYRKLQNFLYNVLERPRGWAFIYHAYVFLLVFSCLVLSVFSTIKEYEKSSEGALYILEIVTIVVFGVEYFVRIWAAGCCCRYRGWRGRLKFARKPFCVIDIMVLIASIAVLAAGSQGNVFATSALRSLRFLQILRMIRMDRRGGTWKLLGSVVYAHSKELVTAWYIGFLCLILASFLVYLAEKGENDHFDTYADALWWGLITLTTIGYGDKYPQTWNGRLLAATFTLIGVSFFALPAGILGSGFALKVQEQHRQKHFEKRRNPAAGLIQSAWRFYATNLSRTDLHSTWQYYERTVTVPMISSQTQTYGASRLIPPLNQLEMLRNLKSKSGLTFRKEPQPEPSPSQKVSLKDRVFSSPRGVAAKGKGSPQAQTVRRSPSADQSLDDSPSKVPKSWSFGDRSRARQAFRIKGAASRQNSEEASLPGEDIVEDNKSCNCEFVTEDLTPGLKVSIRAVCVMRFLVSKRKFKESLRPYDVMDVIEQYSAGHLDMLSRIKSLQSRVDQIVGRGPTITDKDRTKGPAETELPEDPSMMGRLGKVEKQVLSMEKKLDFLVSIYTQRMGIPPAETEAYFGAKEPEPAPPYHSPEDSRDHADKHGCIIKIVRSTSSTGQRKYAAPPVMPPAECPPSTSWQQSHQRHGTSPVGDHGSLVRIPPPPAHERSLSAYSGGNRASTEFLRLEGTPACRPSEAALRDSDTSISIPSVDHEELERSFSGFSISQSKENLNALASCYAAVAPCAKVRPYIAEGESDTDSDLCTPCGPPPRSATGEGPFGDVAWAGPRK
KCNQ2 block: blocks the rat KCNQ2 potassium channel; CHO-K1 KCNQ2, FluxOR thallium flux, 20 min; hits give low values; B-score at 10 µM; 1.1% of 310,000 active; O88943; AID 2156;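 active = fluorescence ratio B-score at most minus 3 library SDs, with starting brightness B-score within 2 library SDs, cut at about -5.5 in these data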
KCNQ2 inh conf: confirmation of rat KCNQ2 potassium channel inhibitors; shares compounds with KCNQ2 block; KCNQ2-expressing cells, thallium flux, inhibition; hits give low values; activity change, negative = inhibition, % at 10 µM; 57% of 1,000 active; AID 493025;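 also: 0% = vehicle wells and values are ratio percent relative to vehicle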
KCNQ1 spec: KCNQ2 inhibitor that also affects human KCNQ1 channel; shares compounds with KCNQ2 block; KCNQ1-expressing cells, FluxOR thallium flux fluorescence; hits give low values; activity change, negative = inhibition, % at 10 µM; 15% of 1,000 active;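 active = activity change at least 3 SD of negative controls below their mean in both duplicate wells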;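 also: CHO cells stably transfected with KCNQ1 and depolarized by potassium stimulus; peak minus minimum fluorescence over baseline after thallium addition; 0% = vehicle negative control and -100% = blank without thallium stimulus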
CHO parental ctr: activity in parental CHO cells lacking KCNQ2; shares compounds with KCNQ2 block; thallium flux counter-screen; hits give low values; activity change, % at 10 µM; 14% of 1,000 active;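 also: 0% = vehicle negative controls with stimulus buffer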
KCNQ2 patch conf: blocks rat KCNQ2 current in automated patch clamp. shares compounds with KCNQ2 block. KCNQ2-expressing cells. calls only at 10 µM. 49% of 550 active. AID 588531
The depositor's hits bear a star; i = inactive; / = no result given; + = active, no number. Sampled rows, rich in hits. Any-hit rate of the full collection: about 1.6%. Unless noted, no rule for the calls is given here.

SMILES | KCNQ2 enhance | KCNQ2 block | KCNQ2 inh conf | KCNQ1 spec | CHO parental ctr | others
C/C(Cc1ccccc1)=N\NC(=O)c1ccc(F)cc1 | 2.8 | i | / | / | /
CCS(=O)(=O)c1nn2c(N)c(/C=C3/C=CC(=O)C(OC)=C3)c(=O)nc2s1 | / | i | / | / | /
COc1cc(C)nc(NCc2ccccc2)n1 | / | i | / | / | /
COc1ccccc1S(=O)(=O)Cc1ccc(C(=O)N2CCN(c3cccc(Cl)c3)CC2)o1 | -10 | -10* | -37%* | i | i | KCNQ2 patch conf=i
CCc1ccc(-c2nc(CSCC(=O)N3CCN(c4ccccn4)CC3)c(C)o2)cc1 | -10 | -10* | -38%* | -40%* | -32%* | KCNQ2 patch conf=i
CS(=O)(=O)N(CC(=O)N1CCCCCC1)c1cccc(F)c1 | / | i | / | / | /
Cn1cc(/C=N/n2cnc3sc4c(c3c2=O)CCCC4)c2ccccc21 | -9.2 | -9.2* | i | i | i
COc1ccccc1-c1cc(C(F)(F)F)nc(N2CCCCC2)n1 | -9.7 | -9.7* | i | i | i
CN(Cc1ccccc1)C(=O)COc1ccc(Br)cc1Cl | / | i | / | / | /
CCn1nc(C(=O)Nc2ccccc2N2CCCC2)c2ccccc2c1=O | -8 | -8* | -38%* | i | i | KCNQ2 patch conf=i
CCCOP(=O)(OCCC)C(Nc1ccc(C(=O)O)cc1)c1ccccc1 (stereo not given) | 0.14 | i | / | / | /
Cc1ccc(NC(=O)c2ccc(CNc3c(N4CCC(C)CC4)c(=O)c3=O)cc2)cc1 | / | i | / | / | /
CC(C)CC(COCc1cccc(C(F)(F)F)c1)N1CCN(C(=O)c2cccc(C(F)(F)F)c2)CCC1=O (stereo not given) | / | i | / | / | /
O=C(OCc1ccccc1)/C(=C/c1cccc(Br)c1)NC(=O)c1ccco1 | -9.6 | -9.6* | -25%* | i | i | KCNQ2 patch conf=+
Oc1c(C(c2ccco2)N2CCN(C(c3ccccc3)c3ccccc3)CC2)sc2ncnn12 (stereo not given) | / | i | / | / | /
O=C(CSc1nc(=O)n(CCCN2CCOCC2)c2c1CCCC2)Nc1ccc(Cl)cc1 | / | i | / | / | /
CCCCn1c(=O)[nH]c(=O)c2c1nc(-c1ccccn1)n2CC | 1.8 | i | / | / | /
COc1ccc(S(=O)(=O)NCc2ccccn2)cc1NC(=O)c1ccccc1C | 0.43 | i | / | / | /
CC(C)Oc1ccc(C(=O)NC2CCCCC2)cc1 | / | i | / | / | /
CC1=C(C(=O)NCc2ccc3c(c2)OCO3)C2(CCC(C)CC2)OC1=O (stereo not given) | -9.4 | -9.4* | i | i | i
CCN(C(=O)COC(=O)c1cccc(S(=O)(=O)N2CCOCC2)c1)C1CCS(=O)(=O)C1 (stereo not given) | 0.44 | i | / | / | /
Cc1ccc(C)c(C(=O)N(C)CC(=O)Nc2ccccc2C(F)(F)F)c1 | / | i | / | / | /
COc1cccc(OCC(O)CN(CCO)Cc2ccccc2)c1 (stereo not given) | / | i | / | / | /
CCN(c1ccc(OC)cc1)S(=O)(=O)N1CCCC(C(=O)NCc2ccccc2Br)C1 (stereo not given) | -10 | -10* | i | i | i
O=C(NCCO)C(=O)NCC1OCCCN1S(=O)(=O)c1ccc2c(c1)OCCO2 (stereo not given) | / | i | / | / | /
SMILES | KCNQ2 enhance | KCNQ2 block | KCNQ2 inh conf | KCNQ1 spec | CHO parental ctr | others
CCOC(=O)Cn1nnc2c(sc3nc4c(c(-c5ccccc5)c32)CCC4)c1=O | / | i | / | / | /
CN(C(=O)CSc1nc2[nH]ncc2c(=O)[nH]1)c1ccccc1 | 0.38 | i | / | / | /
CNc1nc(Cl)c(SC)c(NCc2ccc(F)cc2)n1 | 1.5 | i | / | / | /
CCCCn1cnc2sc(-c3ccccc3)cc2c1=O | 0.71 | i | / | / | /
CCc1ccc(NC(=O)C(C)n2nc(C)c([N+](=O)[O-])c2C)cc1 (stereo not given) | 1 | i | / | / | /
Cc1cc(OCC(=O)N(C)C2CCCCC2)cc(C)c1Cl | -7.4 | -7.4* | -43%* | -46%* | -38%* | KCNQ2 patch conf=+
O=c1c2cc(Cl)ccc2[nH]c(=S)n1Cc1ccco1 | / | i | / | / | /
Cc1cc(C(=O)NCc2ccccc2Cl)c2ccccc2n1 | -7.2 | -7.2* | -22%* | i | i | KCNQ2 patch conf=i
CC1CN(S(=O)(=O)c2cccc(C(=O)Nc3ccccc3N3CCCCC3)c2)CC(C)O1 (stereo not given) | -9.5 | -9.5* | -29%* | i | i | KCNQ2 patch conf=i
CC(C)=CCc1cc2c(=O)c3c(O)c4c(cc3oc2c(O)c1O)OC(C)C4(C)C (stereo not given) | -8.6 | -8.6* | i | i | i

Assay outcomes deposited in PubChem by Johns Hopkins Ion Channel Center.
